The record followed here is PubChem BioAssay (Tox21).

Experiment [1] is described as follows: qHTS assay to identify small molecule antagonists of the estrogen receptor alpha (ER-alpha) signaling pathway using the BG1 cell line in the presence of 0.1 nM 17-beta-estradiol - cell viability counter screen (AID 1259241). Further: nearly all actives have a fitted effect of over 40% in size. The method in brief:
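VM7Luc4E2 cells (endogenous full-length ER-alpha, 4xERE-luciferase), cultured 5 days in charcoal-stripped serum, exposed to compounds with 0.1 nM 17beta-estradiol (final) for 22 hr at 37C. Viability read in same wells as live-cell protease fluorescence after 30 min.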
On the technique in general: Quantitative high-throughput screening tests each substance at several concentrations.

The nature of experiment [2]: qHTS assay to identify small molecule antagonists of the androgen receptor (AR) signaling pathway using the MDA cell line in the presence of 0.5 nM R1881 - cell viability counter screen (AID 1259242). Further: nearly all actives have a fitted effect of over 45% in size. Further: potency means the concentration at half of the fitted maximal effect. An outline of the steps: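 Viability of MDA-kb2 cells was multiplexed with the luciferase AR readout; after 16 hr with compounds and R1881 at 0.5 nM final, CellTiter-Fluor fluorescence was recorded.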

A short description of experiment [3]: qHTS assay to identify small molecule phospholipidosis (PLD) inducers (AID 1259344; active means well fitted curve in the direction sought with a large enough effect; an effect the other way counts as inactive or inconclusive). The method in brief: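 HepG2 cells grown on collagen I take up LipidTOX Red while exposed to compound for 24 h; after fixation they are imaged at 20x and pit metrics are extracted.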
The nature of experiment [4]: qHTS assay to identify small molecule HDAC inhibitors (AID 1259364).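 Further: wild-type HCT-116 cells with endogenous class I/II HDAC activity; top concentration of the series differs between compounds; nearly all actives have a fitted effect of over 45% in size.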 The method in brief: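 Read-out: luminescence of HDAC-Glo I/II reagent, 30 min RT, reflecting class I/II deacetylase activity in whole HCT-116 cells pre-exposed 2 h to DMSO-dissolved compounds.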
Experiment [5] is described as follows: qHTS assay to identify small molecule HDAC inhibitors - cell viability counter screen (AID 1259365). Further: series mostly up to about 92 µM; nearly all actives have a fitted effect of over 50% in size. An outline of the steps:
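Wild-type HCT-116 cells, 1,500/well, cultured overnight, then compound-treated 2 h at 37 C. Viability measured as ATP luminescence with CellTiter-Glo after 30 min at room temperature.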

A short description of experiment [6]: qHTS assay to identify small molecule agonists of the sonic hedgehog signaling (Shh) pathway - cell viability counter screen (AID 1259366). Further: nearly all actives have a fitted effect of over 50% in size. Further: potency means the concentration at half of the fitted maximal effect. An outline of the steps: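 NIH/3T3-derived Gli1-Luc reporter cells, 2,000 per well, received compound after 4 h and were treated about 23 h at 37C. Viability measured in the same wells by CellTiter-Fluor fluorescence after 1 h.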

Experiment [7] is described as follows: qHTS assay to identify small molecule antagonists of the sonic hedgehog signaling (Shh) pathway - cell viability counter screen (AID 1259367). Further: nearly all actives have a fitted effect of over 55% in size. The method in brief: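 After a 4 hr settling period, 3T3 Gli1-Luc cells were treated with DMSO-dissolved chemicals and conditioned medium, kept 24 hr at 37C in 5% CO2, and assayed for viability by CellTiter-Fluor fluorescence following 1 hr reagent incubation.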

A short description of experiment [8]: qHTS assay to identify small molecule agonists of the sonic hedgehog signaling (Shh) pathway (AID 1259368; calls by dose curve;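 further: NIH/3T3-derived 3T3Gli1-Luc cells carrying a stable Gli1-driven firefly luciferase reporter; series mostly up to about 92 µM; nearly all actives have a fitted effect of over 15% in size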). An outline of the steps: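 A Gli1 transcriptional response element controlled firefly luciferase in 3T3Gli1-Luc cells. Compounds and a positive control were added 4 hr after plating, and cells were incubated a further 24 hr at 37 C before luminescence detection.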

Experiment [9] addresses Estrogen receptor beta (Homo sapiens) (UniProt Q92731). The experiment can be described thus: qHTS assay to identify small molecule agonists of the estrogen receptor beta (ER-beta) signaling pathway (AID 1259377; active means well fitted activation curve with a large enough effect in the signal ratio in the repeat runs, not every such curve was filed as active; the % refers to the signal ratio). An outline of the steps:
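ER-beta-UAS-bla HEK293T cells in medium with 2% charcoal-stripped FBS were exposed to compounds for 16 h at 37C. Beta-lactamase reporter activity was read as fluorescence after 2 h with LiveBLAzer B/G FRET substrate at room temperature.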

Experiment [10] in a line: qHTS assay to identify small molecule agonists of the androgen receptor (AR) signaling pathway in the presence of an antagonist - cell viability counter screen (AID 1259379). Further: nearly all actives have a fitted effect of over 25% in size. Further: potency means the concentration at half of the fitted maximal effect. The method in brief: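 Seed MDA-kb2 at 3,000 cells/well; incubate 5 hr, 37C, 0% CO2. Add nilutamide to 3.0uM final, then pin compounds at 15 concentrations. Incubate 16 hr. Add CellTiter-Fluor at 15 hr, read fluorescence after 1 hr.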

The nature of experiment [11]: qHTS assay to identify small molecule agonists of the estrogen receptor beta (ER-beta) signaling pathway - cell viability counter screen (AID 1259380). Further: nearly all actives have a fitted effect of over 30% in size. Further: potency means the concentration at half of the fitted maximal effect. The method in brief:
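CellTiter-Glo read, 30 min RT, same wells as bla assay; cells ER-beta-UAS-bla HEK293T; 16 hr compound, 37C; medium 2% charcoal-stripped FBS.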

Experiment [12] can be described thus: qHTS assay to identify small molecule antagonists of the estrogen receptor beta (ER-beta) signaling pathway - cell viability counter screen (AID 1259382). Further: series mostly up to about 92 µM; nearly all actives have a fitted effect of over 55% in size. An outline of the steps:
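In this multiplexed counter screen, cells were seeded at 2,000 per well in medium with 2% charcoal-stripped FBS and incubated 6 hr before compound and 1nM final E2 were added. Sixteen hours later, ATP-based luminescence reported viability.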

Experiment [13] concerns the target Estrogen receptor (Homo sapiens) (UniProt P03372). The experiment is described as follows: qHTS assay to identify small molecule agonists of the estrogen receptor alpha (ER-alpha) signaling pathway in the presence of an antagonist (AID 1259383; calls by dose curve; further: nearly all actives have a fitted effect of over 15% in size; further: potency means the concentration at half of the fitted maximal effect; on activation: top concentration of the series differs between compounds). An outline of the steps:
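Stably transfected VM7Luc4E2 reporter cells, kept 5 days in charcoal-stripped serum, received ICI-182,780 at 10.0nM final before compound addition. Following 22hr incubation at 37C and 5% CO2, luciferase signal was read by luminescence.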

Experiment [14] in a line: qHTS assay to identify small molecule agonists or antagonists of the thyroid stimulating hormone receptor (TSHR) signaling pathway - wild type cell line counter screen (AID 1259384; calls by dose curve). An outline of the steps: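 Wild-type HEK293 cells were plated 18 h at 37 C/5% CO2, pin-dosed with compound plus Ro20-1724 medium, held 30 min at room temperature, then given cAMP-d2 and anti-cAMP-cryptate; fluorescence was read after 1 h. Fifteen concentrations, triplicate.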

In experiment [15] the target is Estrogen receptor (Homo sapiens) (UniProt P03372). The experiment is described as follows: qHTS assay to identify small molecule antagonists of the estrogen receptor alpha (ER-alpha) signaling pathway using the BG1 cell line in the presence of 0.1 nM 17-beta-estradiol (AID 1259244). Further: nearly all actives have a fitted effect of over 50% in size. An outline of the steps: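 Estradiol at 0.1 nM (final) stimulates the endogenous ER-alpha of VM7Luc4E2 cells carrying an ERE-driven luciferase; compounds are co-incubated 22 h at 37C and luciferase output quantified by luminescence.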

The target in experiment [16] is Estrogen receptor beta (Homo sapiens) (UniProt Q92731). The experiment is described as follows: qHTS assay to identify small molecule antagonists of the estrogen receptor beta (ER-beta) signaling pathway (AID 1259378; active means well fitted inhibition curve with a large enough effect in the signal ratio in the repeat runs, not every such curve was filed as active; the % refers to the signal ratio; further: potency means the concentration at half of the fitted maximal effect). The method in brief:
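ER-beta-UAS-bla HEK293T (GripTite) cells in 2% charcoal-stripped FBS medium were preincubated 6 hr at 37C, dosed with compound, then stimulated with 1 nM E2 (final) for 16 hr; beta-lactamase reporter read by B/G FRET fluorescence after 2 hr substrate loading.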

In experiment [17] the target is Thyrotropin receptor (Homo sapiens) (UniProt P16473). The experiment is described as follows: qHTS assay to identify small molecule antagonists of the thyroid stimulating hormone receptor (TSHR) signaling pathway (AID 1259385; calls by dose curve; further: nearly all actives have a fitted effect of over 20% in size). An outline of the steps:
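TSHR-HEK293 cells were plated and held 18 h at 37C/5% CO2, then given compound plus Ro20-1724 and stimulated with TSH at 1.5 ng/mL final. After 30 min at room temperature, cAMP was detected with cAMP-d2/anti-cAMP-cryptate (1 h) by fluorescence.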

A short description of experiment [18]: qHTS assay to identify small molecule antagonists of the sonic hedgehog signaling (Shh) pathway (AID 1259369; calls by dose curve; further: nearly all actives have a fitted effect of over 45% in size). An outline of the steps: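 For antagonist detection, the reporter line received test compounds together with conditioned medium, incubated 24hr at 37 C, 5% CO2, then luminescence was recorded following 30min room-temperature luciferase reagent incubation.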

Several values for one entry are separate records, joined by “and”; a condition that tells them apart may be missing. Equal values may be shown once. Inconclusive results are not listed. Activity calls are given as the source filed them. Unless noted, the call rests on the fitted dose curve; in most records, active means well fitted curve in the direction sought with a large enough effect in the repeat runs; inconclusive means weak or mixed curves; inactive means no such curve, though single readings can be large; an effect the other way counts as inactive or inconclusive.

Estrogen receptor (Homo sapiens), sequence (P03372 whole entry, looked up): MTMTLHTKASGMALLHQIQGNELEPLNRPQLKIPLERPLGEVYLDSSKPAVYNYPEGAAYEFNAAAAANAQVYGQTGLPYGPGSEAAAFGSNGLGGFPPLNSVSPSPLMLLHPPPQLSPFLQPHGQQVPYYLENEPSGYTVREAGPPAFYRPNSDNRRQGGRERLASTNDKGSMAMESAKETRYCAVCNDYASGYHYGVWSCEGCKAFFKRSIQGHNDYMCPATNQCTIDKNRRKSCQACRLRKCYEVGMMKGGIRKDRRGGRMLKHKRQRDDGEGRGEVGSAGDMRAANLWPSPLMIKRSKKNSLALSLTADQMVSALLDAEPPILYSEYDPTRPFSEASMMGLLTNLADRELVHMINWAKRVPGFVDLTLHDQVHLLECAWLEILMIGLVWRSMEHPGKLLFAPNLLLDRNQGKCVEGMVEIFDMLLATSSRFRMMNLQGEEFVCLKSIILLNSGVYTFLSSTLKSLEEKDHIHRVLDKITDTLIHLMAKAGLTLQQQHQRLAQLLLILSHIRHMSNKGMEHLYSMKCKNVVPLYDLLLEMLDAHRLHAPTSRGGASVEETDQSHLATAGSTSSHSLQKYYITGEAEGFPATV
Estrogen receptor beta (Homo sapiens), sequence (Q92731 whole entry, looked up): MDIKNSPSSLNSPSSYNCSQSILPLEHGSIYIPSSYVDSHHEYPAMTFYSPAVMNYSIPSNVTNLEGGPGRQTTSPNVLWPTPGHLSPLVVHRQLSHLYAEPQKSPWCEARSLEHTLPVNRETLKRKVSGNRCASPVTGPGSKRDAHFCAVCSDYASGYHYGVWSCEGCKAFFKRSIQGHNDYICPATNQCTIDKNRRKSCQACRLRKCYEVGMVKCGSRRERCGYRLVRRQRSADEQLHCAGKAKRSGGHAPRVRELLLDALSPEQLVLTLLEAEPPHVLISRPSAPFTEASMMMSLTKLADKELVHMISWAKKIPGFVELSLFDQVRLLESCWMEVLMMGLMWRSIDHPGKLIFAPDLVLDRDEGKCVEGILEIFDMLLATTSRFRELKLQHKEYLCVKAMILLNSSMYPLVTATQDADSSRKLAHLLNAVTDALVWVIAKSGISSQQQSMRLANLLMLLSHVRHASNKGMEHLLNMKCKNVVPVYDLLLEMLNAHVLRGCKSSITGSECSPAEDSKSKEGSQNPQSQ
Thyrotropin receptor (Homo sapiens), sequence (P16473 whole entry, looked up): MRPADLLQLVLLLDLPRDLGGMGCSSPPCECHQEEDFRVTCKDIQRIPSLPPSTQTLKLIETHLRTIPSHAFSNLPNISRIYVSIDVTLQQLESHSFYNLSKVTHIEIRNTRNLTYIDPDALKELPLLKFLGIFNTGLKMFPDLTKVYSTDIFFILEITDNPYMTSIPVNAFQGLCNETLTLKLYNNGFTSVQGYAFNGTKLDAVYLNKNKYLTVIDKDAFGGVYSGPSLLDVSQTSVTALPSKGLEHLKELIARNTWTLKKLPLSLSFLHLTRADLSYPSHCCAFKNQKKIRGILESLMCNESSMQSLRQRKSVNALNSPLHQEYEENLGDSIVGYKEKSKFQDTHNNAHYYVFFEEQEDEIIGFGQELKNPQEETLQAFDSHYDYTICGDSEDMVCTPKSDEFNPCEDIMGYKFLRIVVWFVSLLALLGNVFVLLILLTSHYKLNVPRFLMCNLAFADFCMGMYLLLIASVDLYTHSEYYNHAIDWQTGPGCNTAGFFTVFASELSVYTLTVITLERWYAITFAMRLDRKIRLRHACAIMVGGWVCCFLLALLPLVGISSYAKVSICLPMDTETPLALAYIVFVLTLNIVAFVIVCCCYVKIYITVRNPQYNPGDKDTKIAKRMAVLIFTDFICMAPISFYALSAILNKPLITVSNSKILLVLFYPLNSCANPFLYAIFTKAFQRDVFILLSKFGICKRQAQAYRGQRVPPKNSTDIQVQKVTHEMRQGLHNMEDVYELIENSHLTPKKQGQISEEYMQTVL

On to `O=S(=O)(c1ccc(Cl)cc1)c1ccc(Cl)cc1`, for which the Potency result in [1], in [2], in experiment [3], in experiment [4], in experiment [5] and in [6] was “inactive” each time. Also, the Potency result in experiment [7], in experiment [8], in [9], in experiment [10], in experiment [11] and in experiment [12] was “inactive” each time. In addition, the Potency entry in [13] is “inactive”. Besides, the compound was classed as inactive in experiment [14].
Turning to `CC(C)OC(=O)C(O)(c1ccc(Cl)cc1)c1ccc(Cl)cc1`, the Potency entry in experiment [1], in experiment [2], in experiment [15], in [4], in [5] and in [6] was “inactive” throughout. The Potency entry in experiment [7], in experiment [8], in experiment [9], in experiment [10], in experiment [11] and in experiment [12] was “inactive” throughout. Besides, the Potency result in experiment [13] and in experiment [17] was “inactive” throughout. Moreover, the Potency in experiment [16] is 30.6 µM (active). For the same compound, in experiment [14], the result was inactive.
On to `ClC1=C(Cl)C2(Cl)C3C(Cl)C=CC3C1(Cl)C2(Cl)Cl` (stereo not drawn), for which the Potency result in experiment [1], in experiment [2], in [15], in experiment [4], in experiment [5] and in [6] was “inactive” in each case. The Potency entry in experiment [7], in [8], in experiment [9], in experiment [10], in experiment [12] and in [13] was “inactive” in each case. In addition, the Potency entry in experiment [17] is “inactive”. In addition, the Potency in experiment [11] was 61.4 µM (active). Moreover, the result in [14] was inactive.
Regarding `CC(C)CCCCCCCOP(=O)(Oc1ccccc1)Oc1ccccc1`, the Potency entry in experiment [1], in experiment [2], in experiment [15], in [4], in [5] and in [6] was “inactive” in each case. In addition, the Potency entry in [7], in experiment [8], in experiment [10], in experiment [11], in [12] and in experiment [13] was “inactive” each time. The Potency entry in experiment [17] is “inactive”. In experiment [14], the call was inactive.
For the compound `Nc1ccc(Sc2ccc(N)cc2)cc1`, the Potency entry in experiment [1], in [2], in experiment [3], in experiment [4], in [6] and in experiment [7] was “inactive” throughout. Moreover, the Potency result in experiment [8], in experiment [10], in [13] and in experiment [17] was “inactive” throughout. In addition, the call in [14] was inactive.
With `O=c1ssc(Cl)c1Cl`, the Potency entry in experiment [1], in experiment [15], in experiment [5], in [8] and in experiment [13] was “inactive” in each case. The Potency is 54.5 µM (active) in [2], 30.6 µM (active) in experiment [6] and 68.6 µM (active) in experiment [10].
Turning to `c1ccc(Nc2ccc3ccccc3c2)cc1`, the Potency entry in [1], in experiment [2], in experiment [15], in experiment [5], in [6] and in experiment [7] was “inactive” throughout. The Potency result in [8], in experiment [18], in experiment [9], in experiment [10] and in [17] was “inactive” each time. Besides, the Potency was 54.2 µM (active) and 48.6 µM (active) in [16]; 68.2 µM (active) in [11]; 8.63 µM (active) in [13]. Moreover, the result in [14] was inactive.
`CC(C)OS(C)(=O)=O`: the Potency result in [1], in experiment [2], in experiment [15], in experiment [4], in experiment [5] and in [6] was “inactive” each time. Moreover, the Potency entry in experiment [7], in experiment [8], in [16], in experiment [10], in [11] and in experiment [12] was “inactive” throughout. Also, the Potency entry in experiment [13] and in experiment [17] was “inactive” throughout. In experiment [14], the compound was classed as inactive.
